Experimental findings from PubChem BioAssay AID434970 (Sanford-Burnham Center for Chemical Genomics, 2010) are described below.

In all, about 11,000 compounds went through this assay and about 310 (2.8%) were called active. No stated cut-off is given here; in the data, active means activity change below about -85%; inactive means the rest. The sample as a whole holds a higher share of actives than the screen did.

For the assay, the system named is intestinal alkaline phosphatase [Mus musculus]. Put plainly: activators of mouse IAP, confirmation, biochemical, luminescence, single concentration (AID 434970). As to conditions: purified mouse IAP, CDP-Star luminescence, 30 min, at 10 µM; activation factor: measured here: IAP activation factor, stronger effect = higher value; activity change, negative = activation: stronger effect = lower value.
In the case of `COc1ccccc1-c1nnc(SCCN2CCOCC2)n1-c1ccc(C)cc1`, the activation factor was found to be 0.947 and the activity change, negative = activation was 5.3% (inactive).
On to `CC(=O)NC(NC(=S)Nc1ccc(N=Nc2ccccc2C)cc1C)C(Cl)(Cl)Cl` (stereo not drawn), for which the activation factor is 0.848 and the activity change, negative = activation was 15.2% (inactive).
Taken in the same sequence, the figures for `Cc1ccccc1OCC(=O)OC(C)CN1CCN(C)CC1` (stereo not drawn) were 0.998 and 0.2% (inactive).
The matching figures for `COc1cc(CN(C2CC2)S(=O)(=O)c2ccccc2Br)cc(OC)c1`: 1.07 and -7.4% (inactive).
Consider `COc1ccc2cc(C[C@@H]3CC[C@@H](CO)O3)ccc2c1`, for which the activation factor was found to be 1.04 and the activity change, negative = activation is -4.15% (inactive).
Consider `OCCN1CCN(C(=S)c2ccc(Cl)c(Cl)c2)CC1`, for which the activation factor amounted to 0.845 and the activity change, negative = activation is 15.5% (inactive).
The matching figures for `CCOc1ccc(Br)cc1S(=O)(=O)Nc1ccccc1N1CCOCC1`: 0.919 and 8.1% (inactive).
The matching figures for `C1=C[C@H]2CC[C@@H]1N(c1ccccc1)O2`: 0.976 and 2.4% (inactive).
The matching figures for `COc1ccccc1C(=O)Nc1cccc(SC)c1`: 1.12 and -11.6% (inactive).
For `CCOC(=O)c1ccc(NC(=O)NCc2ccccc2OC)cc1`, the activation factor came to 1.8 and the activity change, negative = activation was -79.8% (inactive).
Consider `CCOC(=O)c1ccc(NC(=O)NC2CC3CCC(C2)N3Cc2nnnn2C(C)(C)C)cc1` (stereo not drawn), for which the activation factor is 1.46 and the activity change, negative = activation is -45.8% (inactive).
Taken in the same sequence, the figures for `S=C(NCc1cccnc1)Nc1cc(Cl)cc(Cl)c1` were 1.38 and -38.4% (inactive).
The matching figures for `COC(=O)c1ccc(Nc2cc(C)nc3ncnn23)cc1`: 1.03 and -3.5% (inactive).
Regarding `O=C(Nc1cccc(F)c1)c1ccccc1`, the activation factor was determined as 1.01 and the activity change, negative = activation was -0.8% (inactive).
For `COc1ccccc1CN1CCN(S(=O)(=O)c2ccccc2)CC1`, the activation factor came to 0.897 and the activity change, negative = activation was 10.3% (inactive).
Take `COc1cccc(C(C)NC(=O)Nc2cccc(C(F)(F)F)c2)c1` (stereo not drawn): the activation factor stood at 3.84 and the activity change, negative = activation is -284% (active).
The matching figures for `O=C(Nc1ccc(C(=O)N2CCCCC2)cc1)Nc1cccc(Cl)c1`: 2.39 and -139% (active).
As to `O=C(O)C1=C(C(=O)Nc2ccc(F)c(Cl)c2)CCCC1`, the activation factor was 0.98 and the activity change, negative = activation was 2% (inactive).
The matching figures for `O=C(Nc1ccccc1)Nc1cccc2ccccc12`: 1.79 and -78.8% (inactive).
For the molecule `C=CCn1c(SCC(=O)Nc2cc(C)ccc2OC)nnc1-c1ccco1`, the activation factor is 1.07 and the activity change, negative = activation is -7.4% (inactive).
The matching figures for `O=C1OCCN1C(=O)[C@H]1[C@H](c2ccc([N+](=O)[O-])cc2)C(c2ccccc2)=NN1c1ccc(Br)cc1`: 0.908 and 9.2% (inactive).
The matching figures for `Cc1ccccc1NC(=S)NCCC(c1ccccc1)c1ccccc1`: 1.96 and -96% (active).
Consider `COc1ccc(S(=O)(=O)N(C)C[C@H]2Oc3ccc(NC(=O)Nc4ccc5c(c4)OCO5)cc3C(=O)N([C@H](C)CO)C[C@@H]2C)cc1`, for which the activation factor was 1.86 and the activity change, negative = activation is -86.1% (inactive).
The matching figures for `O=C1/C(=C/c2ccco2)CCc2ccccc21`: 1.04 and -4% (inactive).
Taken in the same sequence, the figures for `C#CCOCCOCCOCCNc1nc(N2CCN(C(=O)CCCCCCCCCCNC(=O)[C@H]([C@@H](C)CC)n3cc(CCCCN=C(N)N)nn3)CC2)nc(N2CCN(C(=O)CCCCCCCCCCNC(=O)[C@@H]([C@H](C)O)n3cc(C)nn3)CC2)n1` were 14.6 and -1360% (active).
Taken in the same sequence, the figures for `COc1ccc(CN2C3CCCC2CC(NC(=O)Nc2cccc(C)c2)C3)cc1` (stereo not drawn) were 10.5 and -954% (active).
Consider `Cc1cc(NC(=O)Cn2c(=O)c3c(ncn3CC(C)C)n(Cc3ccccc3)c2=O)no1`, for which the activation factor amounted to 1.09 and the activity change, negative = activation was -9.3% (inactive).
`C[C@H](CO)N1C[C@H](C)[C@@H](CN(C)C(=O)Nc2ccc(C(F)(F)F)cc2)Oc2ccc(NC(=O)Nc3ccccc3)cc2C1=O`: the activation factor amounted to 1.71 and the activity change, negative = activation was -71.5% (inactive).
Taken in the same sequence, the figures for `COc1ccccc1/C=C/CN1CCC(n2nccc2NC(=O)CCc2ccccc2)CC1` were 2.21 and -121% (active).
Taken in the same sequence, the figures for `CCOc1ccccc1C1N(c2ccc(F)cc2)C(=O)C2CCCN21` (stereo not drawn) were 0.988 and 1.2% (inactive).
Turning to `Cc1c(C(=O)NCC2COc3ccccc3O2)oc2ccc(S(=O)(=O)N3CCOCC3)cc12` (stereo not drawn), the activation factor stood at 1.07 and the activity change, negative = activation is -6.7% (inactive).
The matching figures for `CN(C)S(=O)(=O)Oc1cccc(C(=O)Nc2ccc(Cl)cc2)c1`: 0.992 and 0.85% (inactive).
`O=C(Nc1cccc(C(F)(F)F)c1)NC1CCCCC1`: the activation factor came to 2.1 and the activity change, negative = activation was -110% (active).
Taken in the same sequence, the figures for `CNC[C@@H]1Oc2ccc(NC(=O)Nc3cccc4ccccc34)cc2C(=O)N([C@@H](C)CO)C[C@@H]1C` were 2.43 and -143% (active).
